The results in this text go back to PubChem BioAssay AID1851 (National Center for Advancing Translational Sciences (NCATS), 2009).

For orientation: AC50 means the midpoint of the concentration-response curve, whichever way the signal moves.

SMILES strings stand for the structures. “And” between values parts separate entries of the source, which are not always exact repeats. Equal entries are not always repeated. About 2,600 (16%) of roughly 16,000 compounds were called active. Another 20% or so got no clear call; they are omitted. These entries were drawn from the full list. Unmarked numbers belong to inactive results. Calls come from the whole dose curve; as a rule, active = well fitted curve in the direction sought with a large enough effect; inconclusive = small, poorly fitted or top-dose-only effect, or effect the other way; inactive = no such curve, though single readings can be large or run the other way.
% is set by controls: 0 for no effect and ±100 for the full control effect.

The target of this experiment is Cytochrome P450 2D6 (Homo sapiens) (UniProt P10635). Kind of experiment: Cytochrome panel assay with activity outcomes. The settings on record: recombinant CYP, pro-luciferin dealkylation, luminescence, p450-cyp2d6; series mostly up to 57.1 µM; activity, negative = inhibition: at the top concentration.
Sequence of Cytochrome P450 2D6 (Homo sapiens) (P10635 whole entry, looked up): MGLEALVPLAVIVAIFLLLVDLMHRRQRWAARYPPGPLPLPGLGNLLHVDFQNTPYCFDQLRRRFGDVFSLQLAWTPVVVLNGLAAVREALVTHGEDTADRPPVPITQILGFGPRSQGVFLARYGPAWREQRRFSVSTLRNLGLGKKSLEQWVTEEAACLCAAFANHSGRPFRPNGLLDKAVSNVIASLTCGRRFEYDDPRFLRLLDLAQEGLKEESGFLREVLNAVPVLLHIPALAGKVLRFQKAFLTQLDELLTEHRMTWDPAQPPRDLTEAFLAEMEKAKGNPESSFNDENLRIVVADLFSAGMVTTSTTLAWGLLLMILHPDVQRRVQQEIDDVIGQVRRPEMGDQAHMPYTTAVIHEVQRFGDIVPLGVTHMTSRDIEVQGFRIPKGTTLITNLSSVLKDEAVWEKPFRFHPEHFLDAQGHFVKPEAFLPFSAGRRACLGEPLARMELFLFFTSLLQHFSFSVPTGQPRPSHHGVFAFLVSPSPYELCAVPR
For `O=C(N/N=C/c1ccc2cccc(OCc3ccccc3)c2n1)c1ccc(Br)cc1`, the “activity, negative = inhibition” value was -17%.

Regarding `NCCOB(c1ccccc1)c1ccccc1`, the “activity, negative = inhibition” value is 0.853%.

On to `Cc1ccc(CS(=O)(=O)CCC(=O)N2CCOCC2)cc1`, for which the “activity, negative = inhibition” value was 7.49%.

`O=C(CC1C(=O)NCCN1C(=S)Nc1ccccc1)Nc1ccc2c(c1)OCCO2` (stereo unspecified): the “activity, negative = inhibition” value is 4.52%.

In the case of `CN(c1ccccc1)c1nc(-n2ccnc2)nc(-n2ccnc2)n1`, the AC50 was 11.2 µM (active).

In the case of `O=C1NCN(c2ccccc2)C12CCN(CCCC(c1ccc(F)cc1)c1ccc(F)cc1)CC2`, the AC50 was 10 µM (active) and 1.58 µM (active).

In the case of `Cc1cccc(C(=O)Nc2nnc(-c3ccc(C(C)(C)C)cc3)s2)c1`, the “activity, negative = inhibition” value was 7.99%.

`Cc1ccc(CCN2CC(C(=O)NC3CCCC3)CC2=O)cc1` (stereo unspecified): the “activity, negative = inhibition” value was -9.43%.

As for `CCOC(=O)c1ccc(N/C=C/C(=O)c2ccc(OC)cc2)cc1`, the “activity, negative = inhibition” value was -2.63%.

Take `Cc1noc(C)c1C(=O)N1CCC2(CCCN(Cc3ccccc3)C2)CC1`: the “activity, negative = inhibition” value was 6.55%.

For `COc1ccc(C(=O)Nc2scc(-c3ccc(Cl)cc3Cl)c2C(N)=O)cc1`, the “activity, negative = inhibition” value was -20.9%.

Turning to `Cc1ccc(/C=C/c2ccc(=O)n(Cc3ccc(Cl)cc3Cl)n2)cc1`, the “activity, negative = inhibition” value was 7.32%.

For the compound `Cc1c(Cl)cccc1NC(=O)CN1CCC(C(O)(c2ccccc2)c2ccccc2)CC1`, the AC50 is 0.224 µM (active).

For `Cc1cc(=O)c2cc(Cl)ccc2[nH]1`, the “activity, negative = inhibition” value is -6.42%.

As for `CNc1nc(-c2ccccc2OC)nc2ccccc12`, the AC50 was 20 µM (active).

`COc1ccc(COC(=O)N/N=C2/C[C@@H](O)[C@@H](O)[C@@H]3[C@@H]4C(=O)N([C@@H](C)c5ccccc5)C(=O)[C@H]4CC[C@@H]23)cc1`: the “activity, negative = inhibition” value is -8.23% [at 11.4 µM].

Regarding `COCCNc1nc(-c2c(C)noc2C)nc2ccccc12`, the “activity, negative = inhibition” value was -6.93%.

Take `COc1ccc2nc3c(c([Si](C)(C)C(C)(C)C)c2c1)Cn1c-3cccc1=O`: the AC50 is 2 µM (active).

Regarding `COc1ccc(-n2c(=O)c(C)nc3cncnc32)cc1`, the “activity, negative = inhibition” value was -4.11%.

Take `COCCNC(=O)c1onc(CSc2ccccc2F)c1C(=O)O`: the “activity, negative = inhibition” value was -3.48%.

As for `COc1ccc(-c2ccc3c(n2)CCCN3C[C@H](O)CN2CCCc3nc(-c4ccc(Br)cc4)ccc32)cc1`, the activity, negative = inhibition is -3.82% [at 11.4 µM] and -13% [at 11.4 µM].

Consider `CCC(CC)C(=O)Nc1cccc(/C(C)=N\NC(=O)c2ccc(C)s2)c1`, for which the “activity, negative = inhibition” value was 0.29%.

Turning to `Cc1cccc(NC(=O)C2(c3ccc([N+](=O)[O-])cc3)CCCC2)c1`, the “activity, negative = inhibition” value was -29.8%.

Take `Nc1c(S(N)(=O)=O)cc(S(N)(=O)=O)cc1S(N)(=O)=O`: the activity, negative = inhibition is 18.8% [at 11.4 µM].

`COc1ccc(/C=C/c2ccncc2)cc1`: the AC50 was 8.91 µM (active).

With `O=C(NC1CCCC1)C(c1ccsc1)N(Cc1ccccc1)C(=O)Cc1cccs1` (stereo unspecified), the AC50 is 12.6 µM (active).

On to `O=C(c1cc(Cl)c(=O)n(Cc2ccc(Cl)cc2)c1)N1CCOCC1`, for which the “activity, negative = inhibition” value is -10.6%.

Consider `COc1ccc(CC(=O)Nc2ccc(-c3noc(-c4cccc(OC)c4)n3)cc2)cc1`, for which the “activity, negative = inhibition” value was 28.9%.

For `O=S1(=O)C=C(N2CCOCC2)c2ccccc21`, the “activity, negative = inhibition” value was -18.5%.

Consider `O=C(O)c1cc(=O)c2c(Cl)cc(Cl)cc2[nH]1`, for which the “activity, negative = inhibition” value is -3.15%.

For `O=c1c(-c2nc3ccccc3s2)cccn1Cc1ccc(Cl)cc1`, the “activity, negative = inhibition” value is -12.9%.

As to `CCC(=O)N1CCn2c1nc1ccccc12`, the “activity, negative = inhibition” value was 3.08%.

Regarding `Cc1ccc(C)c(NC(=O)C2C3CCCC2C3c2ccccc2)c1` (stereo unspecified), the AC50 was 2.82 µM (active).

As for `CN(NC(=O)NN)c1ncc(C(F)(F)F)cc1Cl`, the “activity, negative = inhibition” value is -8.29%.

Consider `O=C(O)c1cc2cc(OCc3ccccc3)ccc2[nH]1`, for which the “activity, negative = inhibition” value was -1.31%.

Regarding `CCCCCCN1Cc2ccccc2C1`, the concentration at half-maximal activity (AC50) was 3.55 µM (active).

As for `NC(=O)C(=O)O`, the “activity, negative = inhibition” value is 9.07%.

With `Cc1cc(C)cc(-n2nnc(C(=O)NCc3ccccc3Cl)c2N)c1`, the “activity, negative = inhibition” value is -18.7%.

Consider `Cn1c(=O)c(-c2cccc(Cl)c2)nc2cncnc21`, for which the “activity, negative = inhibition” value was -7.08%.

For `COc1c(Cl)cc(Cl)cc1CNCCNCC(C)O` (stereo unspecified), the AC50 was 1.78 µM (active).

Take `O=C(Cn1nnc(-c2ccccc2)n1)OCc1ccccc1`: the “activity, negative = inhibition” value was -13.4%.

As for `CN(C)C(=O)CSC1c2ccccc2C(=O)N1c1ccccc1` (stereo unspecified), the “activity, negative = inhibition” value was 2.05%.

Regarding `CN(C)CCn1c(CO)nc2c1c(=O)n(C)c(=O)n2C`, the activity, negative = inhibition was -1.53% [at 11.4 µM].

`C=CC[C@@H](C(=O)O)c1ccccc1`: the activity, negative = inhibition is 1.94% [at 11.4 µM].

`CCNc1ncc2nc(C)c(=O)n(Cc3ccc(F)cc3)c2n1`: the “activity, negative = inhibition” value was -4.78%.

Regarding `Cc1ccc(S(=O)(=O)/N=C(/Nc2c(C)n(C)n(-c3ccccc3)c2=O)c2ccc(Cl)cc2)cc1`, the “activity, negative = inhibition” value was -9.19%.

In the case of `N#Cc1c(-c2ccc(Cl)cc2)nc2n(c1=O)CCCS2`, the “activity, negative = inhibition” value is -20.7%.

Regarding `O=c1n(CCCN2CCN(c3cccc(Cl)c3)CC2)nc2ccccn12`, the “activity, negative = inhibition” value is -11%.

Regarding `O=C(NCc1cc(F)cc2c1OCCO2)[C@H]1C[C@@H]1[C@H](NP(=O)(c1ccccc1)c1ccccc1)c1ccccc1`, the “activity, negative = inhibition” value is -15.3%.

As for `O=C(c1cccc(F)c1)N1CCC[C@@]2(CCN(c3cccc(-c4ccccc4)c3)C2)C1`, the “activity, negative = inhibition” value was -12.7%.

On to `S=C(Nc1ccc2cn[nH]c2c1)Nc1ccc2cn[nH]c2c1`, for which the AC50 was 2 µM (active).
